High-throughput results as filed in PubChem BioAssay.
Giardia kill = Giardia lamblia killing | Giardia lamblia trophozoite viability | activity change, % at 7.66 µM, hits read low | 340,000 tested, 0.15% active | AID 540267; in the data active = activity change below about -80%; inconclusive = between about -30% and that limit;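 also: parasites exposed to compound for two days anaerobically before the ATP read; % is scaled to controls: 0 for no effect and ±100 for the full control effect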
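Anaerobic 48 hrs incubation at 37 deg C of 100 trophozoites/well with test compounds; ATPLite 1-Step luminescence, 15-30 min RT, reports cellular ATP as viability.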
HepG2 tox = kills HepG2 cells in TGF-b inhibitor counter-screen; HepG2 CAGA-GFP viability, ATP luminescence, 18 h; Potency, µM (top dose mostly 46.1 µM), for the others: at the highest dose activity change, negative = cytotoxicity, actives largely listed as cytotoxic; 410,000 tested, 0.76% active; also: potency is read from the fitted curve at half-maximal effect
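CellTiter-Glo luminescence gave cytotoxicity after 18 hours at 37 degrees C. The cells were HepG2 CAGA-GFP in 1% FBS DMEM, stimulated with 500 pg/mL TGF-beta after compound addition. %Activity was normalised to no-cell wells (complete cell-killing) and DMSO (no toxicity), and curves were fitted and classified.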
TGFb inhibitor = TGF-b pathway inhibition; HepG2 CAGA-GFP TGF-b/SMAD3 reporter, GFP fluorescence, 18 h; TGF-beta stimulated, 500 pg/mL final; Potency, µM (titrated, usually from 46.1 µM), inactives show top-dose activity, negative = inhibition, actives largely listed as inhibitors; 410,000 tested, 1.2% active; also: potency is read from the fitted curve at half-maximal effect; % is scaled to controls: 0 for no effect and ±100 for the full control effect; nearly all actives have a fitted effect of over 65% in size
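Cell-based qHTS in HEPG2 carrying a CAGA-GFP Smad reporter; compounds added before 500 pg/mL final TGF-beta, 18 h incubation at 37 degrees C, GFP fluorescence quantified per cell by imaging cytometry.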
uPA surface inh = blocks generation of uPA at the cell surface | cell surface uPA generation assay, qHTS | 330,000 tested, 0.31% active | AID 540303 | Potency, µM (series often up to 38.3 µM), for the others: at the top dose activity change, negative = inhibition, usual class: inhibitors; active = well fitted inhibition curve with a large enough effect; inconclusive = small, poorly fitted or top-dose-only effect; inactive = no such curve, though single readings can be large or run the other way; tested in mouse RAW 264.7 cells; also: potency is read from the fitted curve at half-maximal effect; % is scaled to controls: 0 for no effect and ±100 for the full control effect; nearly all actives have a fitted effect of over 55% in size
S2 tox = viability counter-screen for ATXN expression inhibitors. S2 cells (HEK-293 line with an ATXN2-luciferase reporter) viability, CellTiter-Fluor protease fluorescence, 24 h. Potency, µM (highest dose often 56.7 µM), actives largely listed as cytotoxic. 400,000 tested, 0.49% active. AID 651635; also: potency is read from the fitted curve at half-maximal effect; nearly all actives have a fitted effect of over 40% in size
ATXN2 expr inh = inhibitors of ATXN2 expression | HEK-293 ATXN2-luciferase reporter, luminescence, 24 h | Potency, µM (doses to about 57 µM), for the others: at the top dose activity change, negative = inhibition, actives largely listed as inhibitors | 360,000 tested, 0.72% active; also: potency is read from the fitted curve at half-maximal effect; % is scaled to controls: 0 for no effect and ±100 for the full control effect; nearly all actives have a fitted effect of over 55% in size
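qHTS (up to 57 uM final) was run with 24 h compound exposure of reporter cells at 37 °C. Each well was multiplexed: SteadyGlo luminescence measured ATXN2-luciferase expression after a fluorogenic Gly-Phe-AFC viability readout (25 uM final).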
* = called active by the depositor; i = inactive; u = inconclusive; x = no result shown. The list is not random: actives were taken first. Their share in the collection is about 2.6%. Unless noted, calls follow the shape of the dose curve; as a rule, active = well fitted curve in the direction sought with a large enough effect; inconclusive = small, poorly fitted or top-dose-only effect, or another doubt; inactive = no such curve, though single readings can be large; an effect the other way counts as inactive or inconclusive.

SMILES	Giardia kill	HepG2 tox	TGFb inhibitor	uPA surface inh	S2 tox	ATXN2 expr inh
C[C@]12CCC(=O)C=C1[C@@H]1C[C@@H]1[C@H]1[C@@H]3[C@@H]4C[C@@H]4[C@@]4(CCC(=O)O4)[C@@]3(C)CC[C@@H]12	x	x	x	x	i	u
C=CCc1cccc(/C=N/NC(=O)c2ccc3nc[nH]c3c2)c1O	5	4%	-5%	u	i	10µM*
CCc1nc2ccc(C(=O)N3CCN(c4ccccc4)CC3)cn2c1N(C)CCCc1ccccc1	x	16µM*	u	x	u	-13%
CCN1CCN(Cc2ccc(NC(=O)Nc3ccccc3Cl)cc2)CC1	-29	4%	-2%	10µM*	i	16%
CC(C)C[C@@H](CN1CCC[C@@H]1CN1C(=S)NC[C@@H]1Cc1ccc(O)cc1)N1C[C@H](Cc2ccc(O)cc2)N(CCc2ccccc2)C1=S	x	-65%	13µM*	x	28µM*	-23%
CC(=O)N(CC(=O)N(C)C)c1ccccc1	x	x	x	x	i	-1%
O=C(O)/C=C/C(=O)c1ccc2c(c1)CCc1ccccc1-2	12	11µM*	u	5µM*	7.1µM*	5.6µM*
Cc1ccc(CN2CCC(CNC(=O)Nc3ccc(Cl)cc3)C2)cc1 (stereo not drawn)	x	-73%	13µM*	x	x	u
CCOC(=O)c1ccc(O)c(O)c1	x	x	x	x	i	6%
CCN(CC)C(=O)[C@H]1CC(CC(=O)NC/C=C(\C)CCC=C(C)C)C(=O)N2CCc3c([nH]c4ccccc34)[C@]12C (stereo partly drawn)	11	-104%	16µM*	u	u	u
O=C1CCCN1c1ccc(S(=O)(=O)N2CCCCC2)cc1[N+](=O)[O-]	5	6.3µM*	-6%	0%	i	3%
CCC(=O)N(Cc1cc(=O)[nH]c2ccccc12)c1ccccc1	31	-4%	-1%	1%	i	6%
Cc1cc2nc(N3CCC(NC(C)c4nc(-c5ccccn5)no4)CC3)nc(C)c2cc1C (stereo not drawn)	x	x	x	x	i	x
CC(C)(C)OC(=O)CNC(=O)c1[nH]cnc1C(=O)Nc1ccc(CNC(=O)OC(C)(C)C)cc1	6	-18%	u	-2%	u	32µM*
CCC1CN(Cc2cn[nH]c2-c2ccc(F)cc2)Cc2cc(OC)ccc2O1 (stereo not drawn)	x	x	x	x	i	x
CC(=O)n1c(-c2ccccc2)c(CO)c2ccccc21	1	1%	-1%	-21%	i	2%
CC[C@@]1(C(=O)OC)N[C@H](CN(C)C(=O)c2ccc(C(C)(C)C)cc2)[C@@H]2C(=O)N(Cc3ccccc3)C(=O)[C@@H]21	1	-4%	-3%	5%	i	4%
O=C(c1cnsn1)N1CCOc2ccc(C(O)C(c3ccccc3)c3ccccc3)cc2C1 (stereo not drawn)	x	x	x	x	i	x
Cc1ccc(S(=O)(=O)N(CC(=O)Nc2cccc([N+](=O)[O-])c2)C2CCCCC2)cc1	9	-4%	u	0%	i	13%
Cc1ccccc1S(=O)(=O)Nc1nc2ccccc2nc1Cl	-15	1%	26%	-1%	i	5%
COc1ccc(C(=O)NNC2=C(C(=O)C(F)(F)F)CCC2)cc1	4	-50%	8.9µM*	0%	i	-33%
O=C(NCCCN1CCCC1)c1ccc2c(c1)N(Cc1ccccc1F)C(=O)c1ccccc1S2(=O)=O	-11	0%	2%	-20%	i	2%
O=C1NC2CCCCC2C(=O)N1OS(=O)(=O)c1ccccc1 (stereo not drawn)	0	-24%	0%	-8%	16µM*	u
C=CCc1cccc(CNc2nc3ccccc3n2C(C)C)c1O	-26	-44%	13µM*	u	u	32µM*
O=C(/C=C/c1ccccc1)c1ccc2ccccc2c1	11	20µM*	u	-10%	i	62%
SMILES	Giardia kill	HepG2 tox	TGFb inhibitor	uPA surface inh	S2 tox	ATXN2 expr inh
O=C1CC(c2nc3ccccc3n2CCCOc2ccccc2)CN1c1ccc(F)cc1 (stereo not drawn)	x	-21%	-27%	x	25µM*	-29%
COc1ccc(CCCC(=O)N/N=C/c2cccc(OC)c2O)cc1C	7	-15%	u	-12%	i	13µM*
O=S(=O)(Nc1ccc(N=Nc2ccc(O)c3ccccc23)cc1)c1ccccc1	0	-29%	u	-4%	u	-18%
COc1ccc(CC(N)c2csc(NC(=O)NCCc3ccccc3)n2)cc1 (stereo not drawn)	x	-75%	u	x	u	u
COc1ccc(C(=O)CSc2nc(C(C)(C)C)nc3ccccc23)cc1	1	-31%	20µM*	11%	i	-23%
CC(C)(C)n1ncc2c(=O)n(Cc3cccc(C#N)c3)cnc21	x	-32%	-3%	x	x	x
CCCCc1ccc(-n2nc3ccc(NC(=O)c4cc5ccccc5o4)cc3n2)cc1	x	-98%	u	x	22µM*	u
O=C(O)C1CC=CC2CCN(C3CC3)C(=O)C21 (stereo not drawn)	6	-12%	1%	x	x	x
C=CCn1c(SCC(C)=O)nc2scc(-c3ccco3)c2c1=O	-15	-11%	-1%	-8%	i	-6%
COc1ccc2[nH]c3c4c(ccc3c2c1)C(=O)C=CC4=O	9	-75%	14µM*	3.2µM*	6.3µM*	3.5µM*
